# Reference: the supplement of paper PMC8975748
# Structures can show the parent of a compound that is named as a salt. ± gives the standard deviation of the averaged measurements.
# How the values were obtained:
# [1] = system: Saccharomyces cerevisiae BY4741 SeMeCo community; test: z-score of prototroph abundance vs DMSO median; higher = larger share of this subpopulation than in DMSO controls; details: 10 µM; 24 h; SM minimal medium; subpopulation (auxotrophy): Prototroph
# Procedure, shortened: (§1)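 Cells of a Saccharomyces cerevisiae BY4741 community, carrying four plasmids that each restored one auxotrophy and encoded a distinct fluorescent protein, were pre-grown overnight to OD600 1.0 and diluted to 0.3. A 70 µl volume was added to 384-well plates acoustically predosed with library drugs (10 µM final) and grown 24 h in minimal SM medium. After paraformaldehyde fixation, automated confocal microscopy was used, with single-auxotroph fluorescent strains for thresholds and autofluorescence correction. The abundance of each subpopulation was scored as a z-score against the vehicle-well median.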
# [2] = system: Saccharomyces cerevisiae BY4741 SeMeCo community; test: z-score of subpopulation abundance vs DMSO median, subpopulation auxotrophic for L; higher = larger share of this subpopulation than in DMSO controls; details: 10 µM; 24 h; SM minimal medium; subpopulation (auxotrophy): L
# Procedure, shortened: as §1
# [3] = system: Saccharomyces cerevisiae BY4741 SeMeCo community; test: z-score of subpopulation abundance vs DMSO median, subpopulation auxotrophic for U; higher = larger share of this subpopulation than in DMSO controls; details: 10 µM; 24 h; SM minimal medium; subpopulation (auxotrophy): U
# Procedure, shortened: as §1
# [4] = system: Saccharomyces cerevisiae BY4741 SeMeCo community; test: z-score of subpopulation abundance vs DMSO median, subpopulation auxotrophic for H; higher = larger share of this subpopulation than in DMSO controls; details: 10 µM; 24 h; SM minimal medium; subpopulation (auxotrophy): H
# Procedure, shortened: as §1
# [5] = system: Saccharomyces cerevisiae BY4741 SeMeCo community; test: z-score of subpopulation abundance vs DMSO median, subpopulation auxotrophic for LU; higher = larger share of this subpopulation than in DMSO controls; details: 10 µM; 24 h; SM minimal medium; subpopulation (auxotrophy): LU
# Procedure, shortened: as §1
# [6] = system: Saccharomyces cerevisiae BY4741 SeMeCo community; test: z-score of subpopulation abundance vs DMSO median, subpopulation auxotrophic for LM; higher = larger share of this subpopulation than in DMSO controls; details: 10 µM; 24 h; SM minimal medium; subpopulation (auxotrophy): LM
# Procedure, shortened: as §1
# [7] = system: Saccharomyces cerevisiae BY4741 SeMeCo community; test: z-score of subpopulation abundance vs DMSO median, subpopulation auxotrophic for HM; higher = larger share of this subpopulation than in DMSO controls; details: 10 µM; 24 h; SM minimal medium; subpopulation (auxotrophy): HM
# Procedure, shortened: as §1
# [8] = system: Saccharomyces cerevisiae BY4741 SeMeCo community; test: z-score of subpopulation abundance vs DMSO median, subpopulation auxotrophic for HU; higher = larger share of this subpopulation than in DMSO controls; details: 10 µM; 24 h; SM minimal medium; subpopulation (auxotrophy): HU
# Procedure, shortened: as §1
# [9] = system: Saccharomyces cerevisiae BY4741 SeMeCo community; test: z-score of subpopulation abundance vs DMSO median, subpopulation auxotrophic for UM; higher = larger share of this subpopulation than in DMSO controls; details: 10 µM; 24 h; SM minimal medium; subpopulation (auxotrophy): UM
# Procedure, shortened: as §1
# [10] = system: Saccharomyces cerevisiae BY4741 SeMeCo community; test: z-score of subpopulation abundance vs DMSO median, subpopulation auxotrophic for HL; higher = larger share of this subpopulation than in DMSO controls; details: 10 µM; 24 h; SM minimal medium; subpopulation (auxotrophy): HL
# Procedure, shortened: as §1
# [11] = system: Saccharomyces cerevisiae BY4741 SeMeCo community; test: z-score of subpopulation abundance vs DMSO median, subpopulation auxotrophic for HLU; higher = larger share of this subpopulation than in DMSO controls; details: 10 µM; 24 h; SM minimal medium; subpopulation (auxotrophy): HLU
# Procedure, shortened: as §1
# [12] = system: Saccharomyces cerevisiae BY4741 SeMeCo community; test: z-score of subpopulation abundance vs DMSO median, subpopulation auxotrophic for HLM; higher = larger share of this subpopulation than in DMSO controls; details: 10 µM; 24 h; SM minimal medium; subpopulation (auxotrophy): HLM
# Procedure, shortened: as §1
# [13] = system: Saccharomyces cerevisiae BY4741 SeMeCo community; test: z-score of subpopulation abundance vs DMSO median, subpopulation auxotrophic for HUM; higher = larger share of this subpopulation than in DMSO controls; details: 10 µM; 24 h; SM minimal medium; subpopulation (auxotrophy): HUM
# Procedure, shortened: as §1
# [14] = system: Saccharomyces cerevisiae BY4741 SeMeCo community; test: z-score of subpopulation abundance vs DMSO median, subpopulation auxotrophic for LUM; higher = larger share of this subpopulation than in DMSO controls; details: 10 µM; 24 h; SM minimal medium; subpopulation (auxotrophy): LUM
# Procedure, shortened: as §1
# [15] = system: Saccharomyces cerevisiae BY4741 SeMeCo community; test: z-score of subpopulation abundance vs DMSO median, subpopulation auxotrophic for HLUM; higher = larger share of this subpopulation than in DMSO controls; details: 10 µM; 24 h; SM minimal medium; subpopulation (auxotrophy): HLUM
# Procedure, shortened: as §1
# [16] = system: Saccharomyces cerevisiae BY4741 SeMeCo community; test: mean cell size (pixel area) (pixels); higher = larger cells; details: 10 µM; 24 h; SM minimal medium
# Procedure, shortened: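 Harmony analysis of automated confocal images of paraformaldehyde-fixed yeast gave the mean cell pixel area per well. The yeast was a Saccharomyces cerevisiae BY4741 community carrying four plasmids, each with a fluorescent marker and each complementing one auxotrophy, incubated for 24 h in SM medium containing drug at a final 10 µM in 384-well plates. Results are averaged over 3 replicates. Same SeMeCo high-content imaging drug screen: Selleck FDA-approved drugs at 10 µM, 24 h in SM medium, 384-well plates, 3 replicates.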
Compound,z-score of prototroph abundance [1],z-score of subpopulation abundance [2],z-score of subpopulation abundance [3],z-score of subpopulation abundance [4],z-score of subpopulation abundance [5],z-score of subpopulation abundance [6],z-score of subpopulation abundance [7],z-score of subpopulation abundance [8],z-score of subpopulation abundance [9],z-score of subpopulation abundance [10],z-score of subpopulation abundance [11],z-score of subpopulation abundance [12],z-score of subpopulation abundance [13],z-score of subpopulation abundance [14],z-score of subpopulation abundance [15],mean cell size [16]
CCc1cc(C(N)=S)ccn1 [Ethionamide],0.06,0.86,-0.01,0.59,0.05,0.32,0.03,0.19,0.25,-0.03,-0.14,-0.28,-0.25,-0.07,-0.72,
CCCCCCCCCC(=O)NC1C(Oc2c3cc4cc2Oc2ccc(cc2Cl)C(OC2OC(CO)C(O)C(O)C2NC(C)=O)C2NC(=O)C(NC(=O)C4NC(=O)C4NC(=O)C(Cc5ccc(c(Cl)c5)O3)NC(=O)C(N)c3ccc(O)c(c3)Oc3cc(O)cc4c3)c3ccc(O)c(c3)-c3c(OC4OC(CO)C(O)C(O)C4O)cc(O)cc3C(C(=O)O)NC2=O)OC(CO)C(O)C1O (stereo not drawn) [Teicoplanin],,-0.21,-0.01,0.94,0.07,0.75,1.4,0.39,0.78,1.01,-0.15,-0.07,1.19,0.85,-0.79,
CC/C(=C(\c1ccccc1)c1ccc(OCCN(C)C)cc1)c1ccccc1 [Tamoxifen],,0.96,-0.18,1.57,0.89,1.82,0.93,1.39,0.21,0.95,0.93,0.89,0.85,0.23,0.09,11.75 ± 0.092
CC(=O)OCC(COC(C)=O)OC(C)=O [Triacetin],0.21,-0.06,0.01,0.22,-0.81,0.2,0.03,0.55,-0.42,-0.02,-1.12,-0.57,0.7,0.32,,12.4 ± 0.15
CN(C)CCCC1(c2ccc(F)cc2)OCc2cc(C#N)ccc21 (stereo not drawn) [Citalopram HBr],-0.34,-0.17,1.58,0.36,0.92,-0.05,-0.81,0.64,0.83,-0.06,0.43,0.45,0.08,-0.03,1.38,
CN[C@H](CC(C)C)C(=O)N[C@H]1C(=O)N[C@@H](CC(N)=O)C(=O)N[C@H]2C(=O)N[C@H]3C(=O)N[C@H](C(=O)N[C@H](C(=O)O)c4cc(O)cc(O)c4-c4cc3ccc4O)[C@H](O)c3ccc(c(Cl)c3)Oc3cc2cc(c3O[C@@H]2O[C@H](CO)[C@@H](O)[C@H](O)[C@H]2O[C@H]2C[C@](C)(N)[C@H](O)[C@H](C)O2)Oc2ccc(cc2Cl)[C@H]1O [Vancomycin],0.81,-0.12,-0.09,-0.2,0.08,-0.43,-0.74,,-0.16,-0.12,-0.21,-0.2,-0.71,-0.78,-0.03,12.3 ± 0.13
Cc1cc(CC(C)CC(C)(C)C)n(O)c(=O)c1 (stereo not drawn) [Piroctone Olamine],,,1.32,3.62,2.47,6.65,24,,6.25,,20.3,39.5,30.2,16,,
CC(C)(O/N=C(\C(=O)N[C@@H]1C(=O)N2C(C(=O)[O-])=C(C[n+]3ccccc3)CS[C@H]12)c1csc(N)n1)C(=O)O [Ceftazidime],0.11,-0.23,-0.24,0.63,-0.93,-0.09,-0.26,0.43,0.27,,0.34,-0.39,,0.05,-0.76,12 ± 0.14
C[C@]12CC[C@@H]3c4ccc(OC(=O)c5ccccc5)cc4CC[C@H]3[C@@H]1CC[C@@H]2O [Estradiol Benzoate],-0.27,,,-0.36,-0.68,0.31,0.05,-0.12,,-0.31,-0.51,-0.6,,0.37,-0.15,12.4 ± 0.25
C=CCN1CCCC1CNC(=O)c1cc2nn[nH]c2cc1OC (stereo not drawn) [Alizapride HCl],-0.2,,,-0.87,0.9,-0.39,-0.31,0.88,,,0.1,-0.44,0,0.44,0.23,12.3 ± 0.14
Nc1ccc(S(N)(=O)=O)cc1 [Sulfanilamide],0.43,,0.22,-0.45,-0.14,-1.02,-0.8,-1.15,0.11,-1.05,-1.52,-0.21,0.6,-0.2,-0.65,12.4 ± 0.23
O=c1[nH]cnc2c1ncn2[C@@H]1O[C@H](CO)[C@@H](O)[C@H]1O [Isoprinosine],0.72,,-0.71,0.09,-1.21,0,-0.53,-0.35,-0.74,-0.64,-0.46,-0.33,-0.24,,-0.65,12 ± 0.19
COc1cc2c(cc1OC)-c1cc3ccc(OC)c(OC)c3c[n+]1CC2 [Palmatine],-0.25,2.2,-0.98,-0.08,-0.2,1.94,1.01,-1.11,-0.01,1.04,1.86,0.37,,1.08,1.87,12.41 ± 0.069
Nc1nnc(-c2cccc(Cl)c2Cl)c(N)n1 [Lamotrigine],-1.13,,-0.91,0.08,0.85,,1.25,-0.39,0.01,1.44,0.23,0.44,0.8,1.86,1.58,12.37 ± 0.07
CC[C@H]1OC(=O)[C@H](C)[C@@H](O[C@H]2C[C@@](C)(OC)[C@@H](O)[C@H](C)O2)[C@H](C)[C@@H](O[C@@H]2O[C@H](C)C[C@H](N(C)C)[C@H]2O)[C@](C)(O)C[C@@H](C)CN[C@H](C)[C@@H](O)[C@]1(C)O [Azathramycin],,,0.07,0.33,-0.39,-0.14,0.1,-0.16,0.42,,-1.12,-0.79,0.01,-0.37,-0.5,12.5 ± 0.16
